Test results: PubChem BioAssay AID778 (Sanford-Burnham Center for Chemical Genomics, 2007)
About 20,000 (21%) of roughly 96,000 compounds were called active.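 Rule for the calls: active = CYP2C19 inhibition above a set limit at 5 µM in the primary screen (cut at about 50% in these data); inactive = the rest.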 Only a sample is shown.

Molecular target: Cytochrome P450 2C19 (Homo sapiens) (UniProt P33261)
Assay: blockers of cytochrome P450 2C19 activity – biochemical, luminescence, ADME assay, primary screen (AID 778);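 note: plate controls were negative control wells for no effect and 2.5 mM tranylcypromine positive control for full effect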
Conditions: CYP2C19 Supersomes, luciferin-H EGE luminescence, 30 min; at 5 µM; stronger effect = higher value

Sequence of Cytochrome P450 2C19 (Homo sapiens) (P33261 whole entry, looked up): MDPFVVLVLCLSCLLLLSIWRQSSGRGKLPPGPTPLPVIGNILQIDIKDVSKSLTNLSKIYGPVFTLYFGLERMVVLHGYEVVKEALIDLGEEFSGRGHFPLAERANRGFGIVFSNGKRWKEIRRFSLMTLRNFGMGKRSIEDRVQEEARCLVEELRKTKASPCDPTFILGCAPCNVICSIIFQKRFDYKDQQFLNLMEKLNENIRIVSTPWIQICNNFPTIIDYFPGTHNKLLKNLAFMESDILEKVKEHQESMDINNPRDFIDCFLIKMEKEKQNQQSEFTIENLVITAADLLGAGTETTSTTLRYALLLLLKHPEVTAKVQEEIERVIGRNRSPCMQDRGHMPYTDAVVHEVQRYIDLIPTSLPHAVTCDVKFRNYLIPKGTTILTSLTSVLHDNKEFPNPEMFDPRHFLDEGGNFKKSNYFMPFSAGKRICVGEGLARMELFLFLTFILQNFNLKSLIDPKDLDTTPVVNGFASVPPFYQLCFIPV

inhibition, inactive:
O=C(Cn1nc(Cc2cccnc2)c2ccccc2c1=O)NCC1CCCO1 (stereo unspecified) 16.7%
CCC1CCCCN1C(=O)Nc1cccc(NC(=O)N2CCCCC2CC)c1 (stereo unspecified) -10.7%
COc1ccc(N2CCN(CCNC(=O)CCN3C(=O)COc4ccccc43)CC2)cc1 6.4%
Cc1[nH]c2ccc(S(N)(=O)=O)cc2c1C 13%
CCCC(=O)N1c2ccc(-c3csc(N)n3)cc2CC1C (stereo unspecified) 4.4%
CN1C2CCC1/C(=C\c1ccccc1Cl)C(=O)/C2=C\c1ccccc1Cl -12.1%
CCc1c(-c2ccccc2)nc(N)c(C#N)c1-c1cccs1 2.8%
O=C(Cc1cccc2ccccc12)Nc1ccc2oc(-c3ccccc3)nc2c1 5.7%
CC(=O)Oc1ccc(C)cc1N1C(=O)c2ccc(C(=O)O)cc2C1=O -15.2%
O=C(Nc1cccc2ncccc12)c1ccc(-c2ccc(Cl)cc2Cl)o1 -13.7%
COc1cccc(Nc2nnc(SCC(=O)N3CC(C)OC(C)C3)s2)c1 (stereo unspecified) 36%
COC(=O)c1c(-c2cccs2)csc1NC(=O)CSc1ncnc2sc(C)c(C)c12 16.1%
CCCc1nnc(NC(=O)c2cccs2)s1 7.8%
COc1cccc(/C=N\Nc2nncc(-c3ccccc3)n2)c1 -7%
CC(=O)c1c(C)[nH]c(C(=O)NCCCN2CCCC2)c1C -10.9%
COCCNc1nc(-n2nc(C)cc2C)nc2sc3c(c12)CCCC3 -16.1%
O=C(/C=C/c1ccc(Cl)cc1Cl)NCc1ccco1 31.8%
CC(c1ccco1)N(C(=O)COc1ccccc1[N+](=O)[O-])c1ccccn1 (stereo unspecified) 40.5%
COCCNC(=O)C(c1ccc(C)o1)N(Cc1cccs1)C(=O)c1snc(C(N)=O)c1N (stereo unspecified) 2.1%
CN1C(=O)c2ccccc2C(C(=O)NCCCN2CCCC2)C1c1c[nH]c2ccccc12 (stereo unspecified) -6.7%
Cc1ccc(CNC(=O)c2ccccc2CCc2ccccc2)cc1 13.9%
CCc1c(O)nc(SCC(=O)N2CCCCC2)n(-c2ccccc2C)c1=O 0.9%
S=c1[nH]nc2c3c4c(sc3ncn12)CCCC4 -8.5%
Cc1cn(COC/C=C/c2ccccc2)c(=O)[nH]c1=O 24.1%
O=C(CNC(=O)OCc1ccccc1)Oc1cc2oc(=O)cc(-c3ccccc3)c2cc1Cl 27.8%
CC(C)(C)NS(=O)(=O)c1ccc(NC(=O)NC2CCCCC2)cc1 8%
CCOC(=O)C(=CNc1cccc(C)n1)C(=O)OCC 8.8%
CC1Oc2ccccc2N(Cc2cccnc2)C1=O (stereo unspecified) 26.8%
CCOC(=O)CSc1nnc(CNC(=O)c2cccs2)n1-c1ccccc1 -5.7%
Cc1ccc(-n2c(SCC(=O)Nc3ccc4c(c3)OCO4)nnc2-c2ccoc2C)cc1 -13%
COc1ccccc1NC(=O)C1=C(C)NC2=C(C(=O)CCC2)C1c1ccc(C)o1 (stereo unspecified) 41.9%
Cc1cc(-c2ccccc2)n2nc(C)c(-c3ccccc3)c2n1 30.7%
Cn1c(=O)c2c(nc(N3CCCCCC3)n2CC(=O)c2ccc(Br)cc2)n(C)c1=O 0.8%
CCCCC(=O)Nc1ccc2c(c1)C(=O)NC2=O -10.8%
CCCCc1nnc(NC(=O)CS(=O)(=O)Cc2ccccc2)s1 8%
Cc1ccc(C(=O)N2CCN(C(=O)N3CCOCC3)CC2)cc1 7.4%
O=C(COC(=O)c1ccc(S(=O)(=O)N2CCc3ccccc3C2)cc1)NC(=O)NCc1ccco1 8.9%
COc1ccccc1NC(=O)c1ccc(C)s1 36.8%
CSc1ccccc1C(=O)Nc1cccc(C(C)=O)c1 3.3%
CCOC(=O)C(C)Oc1cccc2c(=O)n(CC(=O)N3CCc4ccccc43)ccc12 (stereo unspecified) 8.2%
O=C(CSCc1c(Cl)cccc1Cl)NN1C(=O)c2ccccc2C1=O 43.5%
Cc1nc(NNC(=O)c2ccccc2)cc(-c2ccccc2)n1 -0.2%
Cc1ccc(CCn2c3c(c4ccccc42)CN(C)CC3)cn1 7.8%
O=C(NCc1ccccn1)c1ccc2nc(-c3ccco3)c(-c3ccco3)nc2c1 43.6%
COc1c(C)cccc1C(=O)Nc1cc(Cl)ccc1N1CCOCC1 20.6%
COc1ccc(N(CC(=O)N/N=C/c2cccc3c2OCCO3)S(=O)(=O)c2ccc(NC(C)=O)cc2)cc1 33.4%
CC(C)(C)c1cc2cccnc2n1Cc1cccc(F)c1 14.8%
N#Cc1ccc(-c2ccc(Cl)cc2)nc1Oc1ccc(F)cc1 41.8%

inhibition, active:
CC(NC(=O)c1ccc(Cl)cc1)C(=O)N1CCCCC1 (stereo unspecified) 77.5%
CCOC(=O)CN(Cc1ccc(OC)c(OC)c1)S(=O)(=O)c1ccc(OC)cc1 81.1%
COc1cccc(NC(=O)C2c3cc(OC)c(OC)cc3C(=O)N(C)C2c2cccnc2)c1 (stereo unspecified) 50.1%
N#C/C(=C1\CCCN1)c1nc(-c2ccccc2)cs1 54.2%
O=C(Nc1cccc(-c2nnc(-c3ccccc3)o2)c1)C1CCCO1 (stereo unspecified) 71.9%
CCOC(=O)C1=C(C)NC2=C(C(=O)CC(C)(C)C2)C1c1ccsc1 (stereo unspecified) 50.4%
COC(=O)CSc1nc(C2CC2)nc2ccccc12 63.2%
O=C(c1ccccc1Oc1ccccc1)N1CCN(c2ccc(F)cc2)CC1 87.1%
O=C(CSCc1ccc(Cl)cc1)N1CCCCC1 76.3%
Cc1cc(C(=O)OCC(=O)NCc2ccco2)c(C)n1-c1ccccc1 71.8%
CCn1c2ccccc2c2cc(NC(=O)C/C(C)=N/NC(=O)c3ccccc3N)ccc21 54.7%
CC(C)OC(=O)c1cc(NC(=O)C2C3CCC(O3)C2C(=O)O)cc(C(=O)OC(C)C)c1 (stereo unspecified) 77.9%
COCCCN1C(=O)c2ccc(C(=O)Nc3ccc(OC)cc3OC)cc2C1=O 61.8%
